# Compounds with a hit are over-represented: about 2.3% of the library has one in this group of screens.
# aSyn yeast inh: rescues yeast growth from alpha-synuclein toxicity; Potency, µM (doses to about 46.1 µM), without a hit: top-dose growth rescue (activation), actives largely listed as activators; 370,000 tested, 0.14% active; Yeast expressing alpha-synuclein, growth rescue, BacTiter-Glo, 24 h; AID 652106; also: % of control where 0% means no effect; nearly all actives have a fitted effect of over 65% in size
#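 Screening used galactose-induced yeast with toxic alpha-synuclein levels, exposed to compound for 24 hr at 30 deg C. Cell growth, read with BacTiter-Glo luminescence, gave the measured signal.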
# uPA generation: cell surface uPA generation inhibition. cell surface uPA generation assay, qHTS. Potency, µM (top dose mostly 38.3 µM), for the others: top-dose activity change, negative = inhibition, actives largely listed as inhibitors. 330,000 tested, 0.31% active; active = well fitted inhibition curve with a large enough effect; inconclusive = small, poorly fitted or top-dose-only effect; inactive = no such curve, though single readings can be large or run the other way; tested in mouse RAW 264.7 cells; also: % is scaled to controls: 0 for no effect and ±100 for the full control effect; nearly all actives have a fitted effect of over 55% in size
# BCR signal inh: blocks chronic active B-cell receptor signaling. AID 493014. Potency, µM (titrated, usually from 46.1 µM), for inactives: at the highest dose activity change, negative = inhibition, hits mostly inhibitors. 340,000 tested, 0.05% active. ABC-DLBCL IkBa-CBG/CBR reporter, luminescence ratio, 4 h; active = well fitted inhibition curve with a large enough effect in the signal ratio, with a control signal flat, not every such curve was filed as active; inconclusive = small, poorly fitted or top-dose-only effect, or effect the other way, or a change in a side signal; the % refers to the signal ratio;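 also: plate controls were basal doxycycline-induced cells for no effect and cells given 10 µM MG132 for full effect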
#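 TMD8 ABC-DLBCL cells carrying doxycycline-inducible green luciferase fused to IkappaBalpha plus unfused red luciferase were exposed to compounds (up to 46 uM) for 4 hrs at 37C. Activity came from the overlap-corrected green/red luminescence ratio.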
# FUS yeast rescue: FUS proteinopathy suppression in yeast | S. cerevisiae FUS-expressing, growth rescue, OD600, 24 h | Potency, µM (top dose mostly 76.6 µM), most hits filed as activators | 390,000 tested, 0.24% active;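 also: plate controls were DMSO vehicle for no effect and reference control for full effect; nearly all actives have a fitted effect of over 55% in size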
#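 Yeast FUS proteinopathy model; galactose-induced FUS (2%), starting OD 0.005. Cpds in dilution series, 24hr, 30C, 99% humidity. Abs 600 nm growth. Pos ctrl CP55940 (top 92uM final); neg ctrl DMSO.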
# TDP43 rescue: inhibitors of TDP-43 toxicity in yeast. TDP-43 expressing yeast growth rescue, BacTiter-Glo, 24 h. Potency, µM (highest dose often 46.1 µM), inactives show at the top dose growth rescue (activation), most hits filed as activators. 410,000 tested, 1.8% active; also: % of control where 0% means no effect; nearly all actives have a fitted effect of over 50% in size
#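 Yeast expressing TDP-43 (pregrown in raffinose, seeded at OD600=0.02 in galactose medium) exposed to compounds 24 hr at 30 deg C. Growth read by BacTiter-Glo luminescence; rescue of toxicity appears as increased signal.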
# Abeta rescue: A-beta toxicity reversal in yeast | yeast expressing A-beta42, growth rescue, OD600, 48 h; response scale: 0% DMSO, 100% iron-clioquinol control | Potency, µM (titrated, usually from 46.1 µM), hits mostly activators | 410,000 tested, 0.063% active; also: nearly all actives have a fitted effect of over 55% in size
#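 Yeast growth medium received pinned compounds, then yeast cells expressing toxic A-beta were added; plates incubated at 30 C for 48 hr. Growth read as absorbance at 600 nm, normalized to DMSO and equimolar FeCl3 plus clioquinol controls.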
# Starred values were filed as active, the others as inactive; i = inactive; u = inconclusive; x = not tested or not shown; ! = a repeat was not active; [ ] = dose if it differs, or a comment. Unless noted, calls follow the shape of the dose curve; as a rule, active = well fitted curve in the direction sought with a large enough effect; inconclusive = small, poorly fitted or top-dose-only effect, or another doubt; inactive = no such curve, though single readings can be large; an effect the other way counts as inactive or inconclusive. Potency is read from the fitted curve at half-maximal effect.
SMILES,aSyn yeast inh,uPA generation,BCR signal inh,FUS yeast rescue,TDP43 rescue,Abeta rescue
COc1cccc(/C=C/C(=O)c2cccc([N+](=O)[O-])c2)c1OC,-0.8%,-2.7%,u,i,11.2µM*,i
O=C(CSCc1ccccc1Cl)N1CCN(c2ccc(F)cc2)CC1,x,x,u,i,14.1µM*,i
COc1cccc2cc(/C(=N/O)c3ccccc3)oc12,15.9%,-12.9%,u,i,11.2µM*,i
Cc1ccc(C)c(S(=O)(=O)N2CCN(C(=O)Cc3sc(C)nc3-c3ccc(F)cc3)CC2)c1,15.8µM*,-8.2%,x,x,18.0%,i
COc1ccccc1COC(=O)c1cccc(S(=O)(=O)N(C)Cc2ccccc2)c1,x,x,x,i,x,x
CNC(=O)CSc1ncnc2c1cnn2-c1ccccc1,4.1%,1.8%,0.1%,i,u,i
CCOC(=O)CC1C(=O)NCCN1S(=O)(=O)c1ccc(OC)cc1 (stereo unspecified),8.5%,-1.7%,6.3%,i,-0.2%,i
CCSc1nc2ccccc2n1Cc1ccccc1F,-11.2%,5.7%,0.7%,i,14.1µM*,i
CN(C)/N=C/C=C1\CCC/C(=C\c2ccc(F)c(F)c2)C1=O,-10.7%,-7.7%,-26.5%,i,14.9%[9.22 µM],i
CCOc1ccc(CNC(=O)c2ccc(Sc3ccc(Cl)cc3)c(NC(C)=O)c2)cc1,-0.6%,-10.0%,10.4%,u,15.8µM*!,i
Cc1ccc2onc(CC(=O)N3CCN(c4ccc(F)cc4)CC3)c2c1,x,x,x,i,12.6µM*,i
NC(c1csc(Nc2ccccn2)n1)c1ccccc1Cl (stereo unspecified),-2.3%,x,x,i,-3.3%,i
CCOC(=O)C1=C(N)N2C(=O)C(C)SC2=C(C(=O)OC)C1c1cccc(OC)c1 (stereo unspecified),1.2%,16.9%,-24.0%,i,20µM*,i
COc1ccc(NC(=O)c2c(NC(=O)COc3ccc(Cl)cc3)sc3c2CCCCC3)cc1,x,x,x,i,8.91µM*,i
COC1=C(Br)C(=O)c2ncccc2C1=O,15.8µM*,-10.4%,x,x,27.9%,i
CC(C)Oc1ccc(/C=C/C(=O)NCC2COc3ccccc3O2)cc1 (stereo unspecified),2.4%,0.9%,u,i,17.8µM*,u
CCCCCCn1c(=O)n2n(c1=O)[C@@H]1CN(S(=O)(=O)c3ccc(C)cc3)C[C@]1(O)[C@@H](OC(=O)NCc1ccc(OC)c(OC)c1)C2,10.6%,x,x,22.4µM*,0.0%,i
O=c1ccc(N=Nc2ccccc2)ccc1O,-77.0%,-4.2%,u,i,-94.5%,i
Nc1nc2c(s1)COc1ccccc1-2,-34.7%,-2.8%,0.5%,i,-59.2%,i
O=C(NCc1cccnc1)C1c2ccccc2C(=O)N1C1CCCCCCC1 (stereo unspecified),-4.3%,x,-6.3%,i,-2.3%,i
CCC(=O)NC(c1ccco1)c1cc(Cl)c2cccnc2c1O (stereo unspecified),11.2µM*,-16.7%,-9.1%,i,17.3%,i
CCc1cc(C(=O)Cc2ccc(F)cc2)c(O)cc1O,8.3%,4.1%,-0.9%,i,12.6µM*,i
COc1ccc2c(c1)C1OCCC1C(c1ccco1)N2 (stereo unspecified),-18.2%,2.51µM*,x,i,-18.3%,i
O=C1c2cccnc2C(=O)N1Cc1ccccc1,-0.9%,-3.4%,8.2%,i,15.9%,i
Cc1ccc(NC(=O)CSCC(=O)Nc2ccccc2C(=O)NC2CC2)cc1,-1.5%,1.2%,-10.2%,i,7.7%,i
SMILES,aSyn yeast inh,uPA generation,BCR signal inh,FUS yeast rescue,TDP43 rescue,Abeta rescue
Cc1nc(C)c(-c2ccc(SCC(=O)Nc3ccccc3)nn2)s1,1.2%,-7.3%,-11.5%,i,8.9%,i
O=C(CCCn1c(=S)[nH]c2ccc(Br)cc2c1=O)N1CCN(c2ccccn2)CC1,-0.4%,x,u,i,-26.9%,i
COCCN(Cc1cccs1)S(=O)(=O)c1cc(-c2cc(C)no2)ccc1C,x,x,x,i,35.5µM*,i
COc1ccc(/C=C/CN2CCC(Oc3ccc(C(=O)N4CCCCC4)cc3)CC2)cc1,-1.5%,-6.6%,-10.3%,i,-8.5%,i
O=C(Nc1cccc2ncccc12)c1ccc(Br)c([N+](=O)[O-])c1,3.8%,-1.4%,-7.2%,i,7.2%,i
c1ccc(CNc2ncnc3scc(-c4cccs4)c23)nc1,10.7%,u,u,i,17.8µM*,i
C[C@@H](NC(=O)c1nc[nH]c1C(=O)N[C@@H](CCCCNC(=O)OC(C)(C)C)C(=O)OC(C)(C)C)c1ccccc1,-0.4%,u,-1.8%,20µM*,0.0%,i
Cc1cc(C)n(/N=C/c2ccc(O)cc2)c(=O)c1C#N,-8.2%,-2.0%,-6.3%,i,4.1%,i
COc1ccc(C2CC(=O)c3cc(-c4nc(-c5cccc([N+](=O)[O-])c5)cs4)c(=O)n(-c4ccc(F)cc4)c3C2)cc1 (stereo unspecified),x,x,x,i,14.2%,i
Cc1cc(C(=O)CCl)c(C)n1CCc1ccccc1,-11.3%,-6.2%,-18.8%,i,10µM*,i
CC1=Nc2cc(C(=O)O)ccc2Sc2ccc(C)cc21,28.6%,-1.1%,3.1%,i,12.6µM*,i
O=C(Nc1nnc(-c2ccccc2)o1)c1cc(Cl)sc1Cl,3.16µM*,0.3%,1.1%,i,-4.4%,u
COc1ccccc1C(=O)NCC(c1cccnc1)N(C)C (stereo unspecified),-4.2%,6.6%,u,i,-19.0%,i
COC(=O)c1cc2oc3ccccc3c2n1Cc1ccccn1,-20.3%,0.5%,u,i,12.6µM*,i
CC1=NNC(=O)/C1=C\c1cn(-c2ccccc2)nc1-c1cccs1,-62.5%,u,u,u,-66.7%,i
Cc1ccc2c(c1)c(=O)c1ccccc1n2CCCC(=O)Nc1ccc(Cl)c(Cl)c1,x,x,x,i,6.5%,i
COc1ccc2c(c1)C(=O)CC(c1ccc3c(c1)OCCO3)O2 (stereo unspecified),-8.5%,-3.6%,u,i,11.2µM*,i
COc1cccc(NS(=O)(=O)c2ccc(-c3cc(C)no3)s2)c1,x,x,6.7%,i,-16.8%,i

# High-throughput results (PubChem BioAssay)
